According to PMC4552634, “A New Set of Chemical Starting Points with Plasmodium falciparum Transmission-Blocking Potential for Antimalarial Drug Discovery” (PLoS ONE, 2015):
Hit rate of the full screen: of about 13,000 compounds, about 3,200 (25%) showed an effect of 50% or more. Some of the results follow.

Test system: P. falciparum stage V gametocytes
Set-up: BacTiter-Glo ATP luminescence viability of purified stage V gametocytes in 384-well plates, per cent inhibition versus DMSO
Settings: 48 h, 5 µM; inhibitor

Row | Compound | % Inhibition [%]
1 | CC(C)(C)OC(=O)n1cc(C2CCN(CCCC34CCCc5cccc(c53)NC4=O)CC2)c2ccncc21 (stereo not drawn) [TCMDC-140392] | 2.693
2 | COc1ccc2ccccc2c1CCCCN1CCN(CC(c2ccc(F)cc2)N2CCC2)CC1 (stereo not drawn) [TCMDC-135867] | 60.92
3 | CC1(C)N=C(N)N=C(N)N1OCCc1ccc2ccccc2c1 [TCMDC-131755] | -0.2663
4 | CN(C)Cc1cccc(-c2ccc(NC(=O)c3ccc4c(=O)n(CCN5CCCCC5)cnc4c3)cc2)c1 [TCMDC-132362] | 105.2
5 | O=C(Nc1ccc(Cl)cc1)N1CCN(C2CCCCC2)CC1 [TCMDC-125819] | 10
6 | N=C(N)NCCCCN(Cc1ccccc1)c1ccccc1 [TCMDC-131834] | 24.97
7 | Cc1cc(NCc2ccccc2)nc2cc(O)ccc12 [TCMDC-125297] | 15.33
8 | O=C(Nc1cccc(CN2CCCN(Cc3ccc(O)cc3)CC2)c1)c1cccc(F)c1 [TCMDC-141816] | -13.75
9 | CC(C)(C)c1ccc(CN2CCC(CNC(=O)c3cc(-c4ccccc4)nc4ccccc34)CC2)cc1 [TCMDC-139154] | 75.79
10 | C[C@@H](COc1ccc(-c2ccccc2)cc1)CON1C(N)=NC(N)=NC1(C)C [TCMDC-124029] | 25.59
11 | COC(=O)c1ccc2nc(-c3ccc(C(=O)NC4CCN(Cc5ccccc5)CC4)s3)[nH]c2c1 [TCMDC-140426] | -65.59
12 | O=C(/C=C/c1ccc(Cl)cc1)NCCCCCN1CCN(C(=O)C=Cc2ccc(Cl)c(Cl)c2)CC1 [TCMDC-135914] | 71.52
13 | N#Cc1cc([N+](=O)[O-])ccc1-n1nc(C(N)=O)n(Cc2cccc(F)c2)c1=S [TCMDC-134721] | 80.05
14 | CN(CCC(O)c1ccc(Cl)c(Cl)c1)CC1CC1C(=O)c1ccccc1 (stereo not drawn) [TCMDC-136791] | 31.08
15 | COc1ccc(-c2cc(C(=O)N[C@@H](CC3CCCCC3)C(=O)NCCN3CCCC3)ccc2O)cc1 [TCMDC-140802] | 56.09
16 | CC(=O)N/N=C/[C@H](CCc1ccccc1)NC(=O)[C@H](CC(C)C)NC(=O)c1ccc(OCCN2CCOCC2)cc1 [TCMDC-135916] | 2.96
17 | O=C(Nc1ccnc2ccccc12)NC1CCN(CCc2ccccc2)CC1 [TCMDC-139687] | 38.02
18 | O=C(/C=C/c1ccc(Cl)c(Cl)c1)NC1CCC(CN2CCC(c3cc4ccccc4[nH]3)CC2)CC1 (stereo not drawn) [TCMDC-140236] | 9.147
19 | CC[C@H](C)CNC(=O)c1cncc(-c2cccc(CN(C)C3CCN(C)CC3)c2)c1 [TCMDC-134225] | 17.67
20 | O=C(NC1CCC(N2CCC(Cc3ccc(F)cc3)CC2)CC1)c1cc2ccccc2[nH]1 (stereo not drawn) [TCMDC-132894] | 45.26
21 | CN1CCCN(Cc2ccc(-c3cccc(NC(=O)c4ccc(Cl)cc4)c3)cc2)CC1 [TCMDC-132628] | 20.29
22 | COc1ccc(Nc2nccc(NCCNC(=O)c3cc4ccccc4s3)n2)cc1 [TCMDC-133643] | 10.68
23 | Brc1ccccc1CNc1ccnc(NCCn2ccnc2)n1 [TCMDC-134666] | 85.3
24 | O=C(N[C@@H](Cc1ccccc1)C(=O)NC1CCCCCC1)c1ccc(O)c(-c2ccc(Cl)c(Cl)c2)c1 [TCMDC-140845] | 40.83

Row | Compound | % Inhibition [%]
25 | CC[C@H](C)CNC(=O)c1ccnc(-c2cccc(CN(C)C3CCN(C)CC3)c2)c1 [TCMDC-134243] | -9.422
26 | COc1ccc(NC(=O)c2cc(NC(=O)C3(N)CC3)c(=O)n(Cc3ccc(C(N)=O)cc3)c2)cc1 [TCMDC-136554] | 19.66
27 | Cc1cc(CNCC2CCC(CNCCCc3ccccc3)CC2)ccc1O (stereo not drawn) [TCMDC-140409] | 40.71
28 | Cc1cc2c3c(N)nc(N)nc3ccc2n1C(C)C [TCMDC-137864] | -11.65
29 | Cc1csc(-c2ccc3[nH]cc(C4=CCN(C)CC4)c3c2)n1 [TCMDC-132040] | -6.013
30 | O=c1cc(NCCCNC(CNCCc2ccccc2)c2cc(Br)cc(Br)c2)[nH]c2ccccc12 (stereo not drawn) [TCMDC-140370] | -71.22
31 | COc1cc(Cc2cnc(N)nc2N)cc(OCCCOc2ccccc2)c1OC [TCMDC-137687] | 38.19
32 | CCCCc1cc(NCc2ccncc2)nc(Nc2ccc(OC)cc2)n1 [TCMDC-134010] | -13.59
33 | CC1CCCN(C(=O)C(C)Nc2cc(Cl)ccc2N2CCOCC2)C1 (stereo not drawn) [TCMDC-125110] | 85
34 | O=C(Nc1cccc(-c2ccc(CN3CCC(O)CC3)cc2)c1)c1cccc(Cl)c1 [TCMDC-132645] | -15.01
35 | Cc1cc(C2CCN(CCCCNC(=O)c3ccc(NC(=O)c4ccc(Cl)cc4)cc3)CC2)c(C)cc1OCc1ccncc1 [TCMDC-138308] | 71.5
36 | Cc1ccc(NC(=O)c2ccc3nccnc3c2)cc1OC1CCN(Cc2ccc(F)cc2)CC1 [TCMDC-133748] | -13.13
37 | COc1ccc(-c2nonc2NC(=O)c2cccc(Cl)c2)cc1OC [TCMDC-125401] | 22.75
38 | NC(=O)c1ccccc1Nc1nc(Nc2cccc(N3CCN(CCO)CC3)c2)ncc1Cl [TCMDC-134114] | 94.95
39 | COc1cccc2c1CCN(CCN1CCC(NC(=O)c3ccc(-c4cccc(Cl)c4Cl)cc3)CC1)C2 [TCMDC-135476] | 76.97
40 | O=C(NCCN1CCCC1)c1cccc(-c2ccc(-c3nc4ccc(C(F)(F)F)cc4[nH]3)cc2)c1 [TCMDC-132322] | -42.59
41 | CCCCCCNC(=O)C1Cc2c([nH]c3ccc(C)cc23)C2(CCN(CCc3ccccc3)CC2)N1 (stereo not drawn) [TCMDC-141092] | -44.59
42 | COc1ccc(NS(=O)(=O)c2ccc(Oc3nc(C)nc4sc5c(c34)CCCC5)cc2)cc1 [TCMDC-124337] | 4.693
43 | COCCn1c(SC(C)C(=O)Nc2cc(C(F)(F)F)ccc2Cl)nc2ccccc2c1=O (stereo not drawn) [TCMDC-125030] | 60.86
44 | Fc1ccc(-c2cncc(-c3ccc(F)cc3)n2)cc1 [TCMDC-137988] | -9.929
45 | O=C(CC(=O)C(F)(F)F)c1ccc2c(c1)OCO2 [TCMDC-125824] | -11.59
46 | CC(C)C[C@H](NC(=O)c1cc2ccccc2s1)C(=O)N[C@H]1CCN(Cc2ccc(OCCCN(C)C)c(Cl)c2)C1 [TCMDC-140291] | 44.54
47 | O=C(Nc1ccc(F)cc1)c1ccc(C(=O)NC2CCN(CC3CCCCC3)CC2)cc1 [TCMDC-136749] | -13.8
48 | COc1ccccc1NC(=O)Nc1ccc(-c2ccc(-c3nc4ccc(C(F)(F)F)cc4[nH]3)cc2)cc1 [TCMDC-133202] | -7.674

Row | Compound | % Inhibition [%]
49 | Cc1cc(C)c(C)c(OCCCON2C(N)=NC(N)=NC2(C)C)c1C [TCMDC-131791] | -4.975
50 | O=C(Nc1cccc(CN2CCCN(Cc3ccc4c(c3)OCO4)CC2)c1)c1ccc(Cl)c(Cl)c1 [TCMDC-141820] | -97.11
51 | COc1ccc2nccc([C@@H](O)CN3CCC(NC[C@H](Cc4ccccc4)NC(=O)OC(C)(C)C)CC3)c2c1 [TCMDC-140729] | 28.25
52 | Clc1ccc(Nc2nc(Nc3ccc(Cl)c(Cl)c3)nc(Sc3nc4ccccc4[nH]3)n2)cc1Cl [TCMDC-124069] | -24.51
53 | Cc1c(C)n(Cc2ccccc2)c2ncnc(OC3CCN(CC(=O)NCC4CC4)CC3)c12 [TCMDC-125326] | -12.47
54 | CCN(CC)/C(=N/C(=N)NCc1cccc(Cl)c1)NCCCCCCN/C(=N\C(=N)NCc1cccc(Cl)c1)N(CC)CC [TCMDC-131820] | 122
55 | Cc1cccc(Cl)c1S(=O)(=O)N1CCCCC(c2ccc(C(F)(F)F)cc2)=N1 [TCMDC-134535] | 25.02
56 | O=C(N[C@H]1CCN(CCc2ccc(O[C@H]3CCNC3)c(Br)c2)C1)c1ccc(Cl)c(Cl)c1 [TCMDC-141069] | 53.75
57 | Nc1ncc(-c2ccc3nccc(-c4ccncc4)c3c2)cc1S(=O)(=O)N1CCCCC1 [TCMDC-134265] | 97.23
58 | CCNc1cc(C(=O)N[C@@H](Cc2ccccc2)[C@H](O)CN[C@@H](C)c2ccccc2)cc(N2CCCC2=O)c1 [TCMDC-138823] | 8.317
59 | COc1cc(C(=O)Nc2cccc(-c3cn4cccc(C)c4n3)c2)cc(OC)c1OC [TCMDC-123644] | 23.2
60 | COc1ccc(NC(=O)[C@H](CC(C)C)Nc2cc(C)nc(NCc3ccccc3C)n2)cc1 [TCMDC-134909] | -97.01
61 | Cc1cccc2[nH]c(-c3cccc(-c4ccc(NC(=O)CCc5cnc[nH]5)cc4)c3)nc12 [TCMDC-132159] | -12.17
62 | COc1cc(C=CC(=O)N2CCC3(CC2)CC(=O)c2ccccc2O3)cc(OC)c1OC [TCMDC-123541] | 7.005
63 | Cc1nc(N)nc(N)c1C#CC1CCCC1 [TCMDC-137728] | 11.69
64 | Cc1ccc(F)c(OCC2CCN(c3ccc(C(=O)NC4CC4)cn3)CC2)c1 [TCMDC-134037] | 41.12
65 | OCC1CCN(Cc2cccc(-c3ccc(-c4nc5ccc(C(F)(F)F)cc5[nH]4)cc3)c2)CC1 [TCMDC-133123] | 76.36
66 | CCNC(=O)NC1CCN(Cc2c(-c3cccs3)nc3ccccc3c2C(=O)N[C@@H](C)C2CCCCC2)CC1 [TCMDC-141704] | 101.3
67 | CCn1cc(C=C2Oc3c(ccc(O)c3CN3CCCCC3C)C2=O)c2ccccc21 (stereo not drawn) [TCMDC-124886] | 27.57
68 | Oc1ccc2ccccc2c1CNC1CCCCCC1 [TCMDC-137607] | 9.064
69 | CCOC(=O)c1[nH]c(-c2cc(Cl)nc(Cl)c2)nc1NC(=S)NCc1ccc(NS(C)(=O)=O)cc1 [TCMDC-138899] | -31.28
70 | CCC(C)(CC)C(=O)n1ncc2c3c(N)nc(N)nc3ccc21 [TCMDC-137335] | -46.13
71 | CC1CCN(Cc2ccc(NC(=O)c3cc4ccc5cccnc5c4[nH]3)cc2)CC1 [TCMDC-125282] | -44.42
72 | COc1cc2nc(N(C)C3CCN(Cc4ccccc4)CC3)nc(N)c2cc1OC [TCMDC-131894] | 19.02
